Bioassay records (PubChem BioAssay)
This is a sample that favours compounds with a hit; in the whole collection about 4.8% have one here.
DAX1 inh-1: blocks DAX1 repression of SF-1 activated StAR promoter | HEK293T StAR-luciferase reporter, SF-1/DAX-1 repression relief | inhibition, % at 6.8 µM | 370,000 compounds, 1.1% hits;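 active = inhibition above the mean over all tested compounds plus 3 SD, cut at about 3.6% in these data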;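 note: higher inhibition means more luminescence from relief of DAX-1 repression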
hgDAF12 agonist: hgDAF-12 agonism, primary luciferase screen; HEK293 GAL4-hgDAF12 UAS-luciferase reporter, agonist luminescence; normalized to butyrate control; activation, % at 6.8 µM; 370,000 compounds, 1.8% hits; AID 687014;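 active = activation above a cutoff set at the mean of all screened compounds plus 3 SD, cut at about 10% in these data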
SMARCA2 activ: activators of SMARCA2 function | MG213 cells, MMTV-luciferase reporter, dexamethasone, overnight | activation, % at 9.1 µM | 370,000 compounds, 1% hits | AID 652017; in the data active = activation above about 7.8%
hcDAF-12 act: activates DAF-12 receptor from parasite H. contortus. 370,000 compounds, 1.4% hits. activation, % at 6.8 µM. AID 652067. HEK293 hcDAF-12 lit1-tk-luc reporter, luminescence; 0% DMSO, 100% Δ7-dafachronic acid;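 active = activation above the mean of all tested compounds plus 3 SD, cut at about 5.5% in these data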
ssDAF12 agonist: S. stercoralis DAF-12 activation, primary screen. HEK293 ssDAF-12/GRIP1 lit1-tk-luc reporter, luminescence; % of 3 µM dafachronic acid response. activation, % at 6.8 µM. 370,000 compounds, 1% hits. AID 652126;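 active = activation above the mean over all tested compounds plus 3 SD, cut at about 0.9% in these data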
DAX1 inh-2: NR0B1 (DAX1) inhibition; AID 504766; inhibition, % at 6.75 µM; HEK293 Gal4-DAX1 luciferase reporter, luminescence; P51843; 340,000 compounds, 0.99% hits;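 active = inhibition above the mean over all tested compounds plus 3 SD, cut at about 4.2% in these data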;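 note: inhibition shows as a rise in luminescence from relieved DAX1 repression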
Target sequence (P51843 207-470 limits assumed): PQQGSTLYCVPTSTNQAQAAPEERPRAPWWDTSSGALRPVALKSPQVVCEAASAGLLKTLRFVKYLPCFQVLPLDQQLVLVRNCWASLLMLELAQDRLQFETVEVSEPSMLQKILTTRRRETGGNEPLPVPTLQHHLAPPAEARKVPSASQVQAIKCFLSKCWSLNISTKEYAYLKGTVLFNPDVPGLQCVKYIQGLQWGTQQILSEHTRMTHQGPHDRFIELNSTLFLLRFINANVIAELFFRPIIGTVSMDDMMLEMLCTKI
Numbers stand for hits; i = inactive; nt = not tested or not shown.

SMILES	DAX1 inh-1	hgDAF12 agonist	SMARCA2 activ	hcDAF-12 act	ssDAF12 agonist	DAX1 inh-2
CCOC(=O)C1CCCN(C(=O)c2cc(S(=O)(=O)N3CCCCCC3)ccc2OC)C1 (configuration not stated)	i	i	i	i	i	i
COC(=O)c1cc(Br)c(=O)n(-c2ccccn2)c1	i	i	i	i	i	i
O=C(COc1ccc2c(c1)OCO2)Nc1ccc(Cl)cn1	i	i	i	i	i	i
Cc1ccc2nc3c(cc2c1)c(NC(=O)c1ccco1)nn3CC(C)C	i	i	i	i	i	12
Cc1ccc(NC(=O)C2CC=CCC2C(=O)N2CCCCC2)cc1 (configuration not stated)	i	i	i	i	i	i
COc1ccc(CCC(=O)Nc2ncc(C)s2)cc1	i	i	i	i	2.2	i
COc1ccc2cc3c(N)nn(C(=O)Cc4c[nH]c5ccccc45)c3nc2c1	i	14	i	i	i	i
O=[N+]([O-])c1cccnc1Nc1ccc(Cl)cc1	i	i	i	i	i	i
CCN1CCN(C(=O)c2cc3sccc3n2CC(=O)c2ccccc2)CC1	i	i	i	i	1.2	i
COC(=O)/C(=C/c1cn(C(C)=O)c2ccccc12)[N+](=O)[O-]	i	i	i	5.7	i	nt
COC(=O)c1sc(NC(=O)c2ccoc2C)nc1C	i	i	i	i	i	i
Fc1ccc(-c2nc3c4ccccc4ccn3c2Cc2ccsc2)cc1	i	i	i	i	1.1	nt
CCN(CC)CC(O)CN1C(=O)NC(C)(C)C1=O (configuration not stated)	i	i	i	i	i	4.3
COC(=O)c1ccc(/C=C/c2ccc3cccc(OC(C)=O)c3n2)cc1	i	12.2	i	i	i	i
CCc1cccc(NC2c3ccccc3C(=O)N2c2ccc(C)cn2)c1 (configuration not stated)	i	11.6	i	i	i	i
Cc1cc(OC(C)C(=O)N2CCN(c3ccccc3)CC2)c2c(C)c(C)c(=O)oc2c1 (configuration not stated)	i	i	i	i	i	i
Cc1cc(C)c2[nH]c(O)c(N=NC3=NC(=O)CS3)c2c1	i	i	i	i	i	4.3
O=C(CN1C(=O)c2ccccc2S1(=O)=O)NCc1c(F)cccc1F	i	i	i	i	i	4.9
Cc1ccc(OCC(O)CN2C(=O)NC(C)(C)C2=O)cc1C (configuration not stated)	i	11.1	i	i	i	i
CCOc1ccc(OCCSc2nnnn2-c2ccccc2)cc1	i	i	i	i	i	i
O=C1NC(c2cccc3ccccc23)Nc2ccccc21 (configuration not stated)	i	i	i	i	i	i
COc1ccc(CC(=O)N/N=C(\C)c2cccnc2)cc1OC	i	i	i	i	i	i
CC(=O)Nc1cccc(-c2cc(C)c3cc4c(cc3n2)OCO4)c1	i	i	i	5.6	i	i
CNC(=O)CCCCCNS(=O)(=O)c1ccc(C)cc1	i	i	i	i	i	i
CN(C(=O)c1cccc(NC(=O)Cc2ccc(NC(=O)C3CCCN(C(=O)C4CCC4)C3)cc2)c1)C1CCC1 (configuration not stated)	i	i	i	i	1.3	i
SMILES	DAX1 inh-1	hgDAF12 agonist	SMARCA2 activ	hcDAF-12 act	ssDAF12 agonist	DAX1 inh-2
O=C(CSc1ccccc1)NCCc1ccc(F)cc1	i	i	i	i	i	i
FC(F)(F)c1ccccc1Cc1c(C2CCCCC2)nc2c3ccccc3ccn12	i	i	i	i	1.7	nt
CCc1ccc(CSc2nccn2-c2ccccc2)cc1	i	i	i	i	i	i
Cc1cccc(-c2nnc(NC(=O)c3cccs3)s2)c1	i	i	i	i	i	4.3
FC(F)(F)c1ccccc1Cc1c(-c2cccc(Cl)c2)nc2ccc(Br)cn12	i	i	i	i	i	nt
c1ccc2c(c1)Oc1cccc3cccc-2c13	i	i	i	i	i	4.3
CCOC(=O)Cc1c(-c2cccc(Br)c2)nc2c3ccccc3ccn12	i	i	i	6.1	1.4	nt
Cc1ccc(O)c(C2=NCCNC(C(F)(F)F)=C2)c1	i	i	i	i	i	i
CCC1(c2ccc(F)cc2)NC(=O)N(CC(=O)N2c3ccccc3NC(=O)C2(C)C)C1=O (configuration not stated)	i	i	i	i	i	i
CCOc1ccccc1C(=O)OCC(=O)NCCNC(=O)COC(=O)c1ccccc1OCC	i	i	i	i	i	i
